Data reported in PubChem BioAssay AID1159580 (chemical genetic matrix, 2015).
In all, about 5,500 compounds went through this assay and about 2,000 (36%) were called active. Inconclusive results (about 18%) are left out. Rule as the data show it: active = normalized growth mostly below about 0.91 (no sharp cut-off); inconclusive = no clear call, values can overlap the other calls; inactive = mostly above about 0.92. The list shows a part of the results.

Experiment: chemical genetic growth profiling, strain panel (AID 1159580);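 also: tested at 20 µM; growth read once vehicle control cultures reached saturation at 30 °C; 1 = growth at the plate median or of vehicle wells; lower values mean less growth of the strain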
Conditions: S. cerevisiae deletion strains, growth OD

Measured: normalized growth

C#C[C@]1(O)CC[C@H]2[C@@H]3CCC4=Cc5oncc5CC4(C)[C@H]3CCC21C (stereo partly specified)
inactive: locus YAL040C, strain CLN3, active compounds read low 0.943 | locus YCL061C, strain MRC1 (second series), active compounds read low 1 | locus YDR363W, strain ESC2, active compounds read low 1.02 | locus YER002W, strain NOP16, active compounds read low 0.949 | locus YGR078C, strain PAC10, active compounds read low 0.948 | locus YGR229C, strain SMI1, active compounds read low 1.02 | locus YJR075W, strain HOC1, active compounds read low 1 | locus YMR263W, strain SAP30, active compounds read low 1 | locus YMR307W, strain GAS1, active compounds read low 0.988 | locus YNL153C, strain GIM3, active compounds read low 0.917 | locus YNL175C, strain NOP13, active compounds read low 0.917 | locus YNL197C, strain WHI3, active compounds read low 0.921 | locus YNL224C, strain SQS1, active compounds read low 0.934 | locus YOR083W, strain WHI5 (second series), active compounds read low 0.99 | locus YPL055C, strain LGE1, active compounds read low 1.02 | locus YPL241C, strain CIN2, active compounds read low 1
